From ChEMBL document CHEMBL3988442, “University of Dundee, Small-Polar-MMV Screening Library” (2021) come the findings set out here.

The subject of the experiment is Plasmodium falciparum. The experiment is described as follows: Plasmodium falciparum sporozoite viability assay. The format is functional, organism-based. The arrangement: scale not given: in the data most compounds retested in dose-response had high values.

Values joined by “and” are separate entries in the source; they are usually repeats but may differ in a detail not shown here. Equal values may be shown once. Out of some 34,000 compounds screened, about 290 (0.85%) showed an effect of 50% or more. For the sample, strong results were picked, then their nearest neighbours and some compounds at random.

As for `Cc1cn2c(n1)C(CNCC1=Cc3cc(Cl)ccc3OC1)CCC2` (stereo not given), under “10 mM as filed; unlikely as a test dose”, the “Percent Effect” value is 86.97% and 100% and 87.02%.

For the compound `c1cc(-c2cncnc2)cc(-c2ccn(CC3CCNC3)n2)c1` (stereo not given), the “Percent Effect” value (10 mM as filed; unlikely as a test dose) was -11.99% and -9.692% and -21.27%.

`COc1cccc(Nc2nc(C3CCCNC3)c3sc(C)c(C)n23)c1.Cl` (stereo not given): the “Percent Effect” value (10 mM as filed; unlikely as a test dose) is 4.856% and 5.657% and 12.75%.

Consider `COc1ccc(CN2CCO[C@H]3CN(C(=O)C4CC4)CC[C@H]3C2=O)cc1`, for which the “Percent Effect” value is -7.815%.

`c1ccc(OCCN2CCc3c(ncn3C3CC3)C2)cc1`: the “Percent Effect” value is given as 1.314%.

In the case of `CNCC(=O)N[C@H]1CN(c2nc(C)c3c(n2)CCCC3)C[C@@H]1C1CC1`, the “Percent Effect” value (10 mM as filed; unlikely as a test dose) is 74.85% and 85.09%.

Consider `CN1CCC(c2cccc(Cc3ccc(C(F)(F)F)cc3)n2)CC1`, for which the “Percent Effect” value is listed as 3.398%.

Turning to `O=C(O)c1cc(S(=O)(=O)Nc2ccc(F)c(Cl)c2)cc2c1OCCO2`, the “Percent Effect” value is listed as 12.45%.

Turning to `CCCc1cc(CNC2CCN(c3nc4ccccc4s3)CC2)on1`, for the setting “10 mM as filed; unlikely as a test dose”, the “Percent Effect” value was 84.7% and 90.12%.

In the case of `Cc1ccc(CNC2CCCN(Cc3noc(C4CC4)n3)C2)s1` (stereo not given), the “Percent Effect” value stood at 14.12%.

Turning to `CCNc1cc2c(nn1)CCN(C(=O)c1ccc3c(c1)OCO3)C2`, the “Percent Effect” value amounted to 6.984%.

Turning to `Cl.Cn1cc([C@@H]2CN(S(=O)(=O)c3cccs3)C[C@H]2N)c2ccncc21`, the “Percent Effect” value is listed as -0.5895%.

In the case of `Cc1cc(CC2COCCN(CCc3ccccc3)C2)ncn1` (stereo not given), the “Percent Effect” value is given as 5.745%.

Consider `COCc1noc(-c2ccc(N3CCCCC3CO)nc2)n1` (stereo not given), for which the “Percent Effect” value (10 mM as filed; unlikely as a test dose) is 100.3% and 99.37% and 102%.

Turning to `CC(C)c1ncc2c(n1)CN(Cc1nc(-c3cccs3)no1)CC2`, the “Percent Effect” value (10 mM as filed; unlikely as a test dose) was 13.28% and 7.226% and -0.3719%.

Regarding `COCCN(C(=O)c1cnccn1)c1nc2c(s1)CCc1c-2cnn1C`, the “Percent Effect” value was found to be -10.14%.

Turning to `COCCOc1ccc(F)cc1NCc1nc2ccccc2n1C`, the “Percent Effect” value (10 mM as filed; unlikely as a test dose) was 8.05% and -7.699% and 5.859%.

Regarding `CCn1ccc(C(=O)N(C)Cc2cnn(-c3cccc(OC)c3)c2)n1`, the “Percent Effect” value (10 mM as filed; unlikely as a test dose) is -38.3% and -41.56%.

Regarding `Cc1nc(CN2CC(CCCc3ccccn3)(C(=O)N(C)C)C2)co1`, the “Percent Effect” value came out at -0.6757%.

On to `Cn1cnc2c1CCN(c1ccnc(-c3ccccc3)n1)C2`, for which, under “10 mM as filed; unlikely as a test dose”, the “Percent Effect” value was 23.08% and 36.96% and 19.93%.

Consider `CC(C)c1n[nH]c(C(=O)Nc2ccncc2)c1Br`, for which, where the note is “10 mM as filed; unlikely as a test dose”, the “Percent Effect” value was 98.93% and 67.14% and 45.46%.

Consider `COC(=O)Nc1ccc(CNc2cncc(-n3cccn3)n2)cc1`, for which the “Percent Effect” value was -0.1023%.

Regarding `COc1ccc(S(=O)(=O)N2CCN(C)c3ncccc3C2)cc1.O=C(O)C(F)(F)F`, the “Percent Effect” value came out at 6.245%.

Turning to `CS(=O)(=O)CCSc1nnc(Cc2ccccc2F)o1`, the “Percent Effect” value amounted to -5.789%.

Regarding `NC(=O)Cn1c(CO)cnc1SCC(=O)NCc1ccccc1Cl`, the “Percent Effect” value (10 mM as filed; unlikely as a test dose) is -15.15% and -22%.
